Measured values as given in PubChem BioAssay AID1835 (Johns Hopkins Ion Channel Center, 2009).
Hit rate of the full screen: of about 2,400 compounds, about 750 (31%) were called active.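 Rule for the calls: active = median signal gain over dofetilide-blocked control wells reaching their mean plus 3 SD, so readout 1 at least 0; inactive = the rest.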 Some of the results follow.

Biological target: Voltage-gated inwardly rectifying potassium channel KCNH2 (Homo sapiens) (UniProt Q12809)
Assay: hERG protection against dofetilide inhibition, confirmation, cell-based, thallium flux, duplicate retest, dofetilide IC70 (AID 1835)
Conditions: hERG cell line, FluxOR thallium flux, dofetilide-blocked; at 10 µM; stronger effect = higher value

Chain of Voltage-gated inwardly rectifying potassium channel KCNH2 (Homo sapiens) (Q12809 whole entry, looked up): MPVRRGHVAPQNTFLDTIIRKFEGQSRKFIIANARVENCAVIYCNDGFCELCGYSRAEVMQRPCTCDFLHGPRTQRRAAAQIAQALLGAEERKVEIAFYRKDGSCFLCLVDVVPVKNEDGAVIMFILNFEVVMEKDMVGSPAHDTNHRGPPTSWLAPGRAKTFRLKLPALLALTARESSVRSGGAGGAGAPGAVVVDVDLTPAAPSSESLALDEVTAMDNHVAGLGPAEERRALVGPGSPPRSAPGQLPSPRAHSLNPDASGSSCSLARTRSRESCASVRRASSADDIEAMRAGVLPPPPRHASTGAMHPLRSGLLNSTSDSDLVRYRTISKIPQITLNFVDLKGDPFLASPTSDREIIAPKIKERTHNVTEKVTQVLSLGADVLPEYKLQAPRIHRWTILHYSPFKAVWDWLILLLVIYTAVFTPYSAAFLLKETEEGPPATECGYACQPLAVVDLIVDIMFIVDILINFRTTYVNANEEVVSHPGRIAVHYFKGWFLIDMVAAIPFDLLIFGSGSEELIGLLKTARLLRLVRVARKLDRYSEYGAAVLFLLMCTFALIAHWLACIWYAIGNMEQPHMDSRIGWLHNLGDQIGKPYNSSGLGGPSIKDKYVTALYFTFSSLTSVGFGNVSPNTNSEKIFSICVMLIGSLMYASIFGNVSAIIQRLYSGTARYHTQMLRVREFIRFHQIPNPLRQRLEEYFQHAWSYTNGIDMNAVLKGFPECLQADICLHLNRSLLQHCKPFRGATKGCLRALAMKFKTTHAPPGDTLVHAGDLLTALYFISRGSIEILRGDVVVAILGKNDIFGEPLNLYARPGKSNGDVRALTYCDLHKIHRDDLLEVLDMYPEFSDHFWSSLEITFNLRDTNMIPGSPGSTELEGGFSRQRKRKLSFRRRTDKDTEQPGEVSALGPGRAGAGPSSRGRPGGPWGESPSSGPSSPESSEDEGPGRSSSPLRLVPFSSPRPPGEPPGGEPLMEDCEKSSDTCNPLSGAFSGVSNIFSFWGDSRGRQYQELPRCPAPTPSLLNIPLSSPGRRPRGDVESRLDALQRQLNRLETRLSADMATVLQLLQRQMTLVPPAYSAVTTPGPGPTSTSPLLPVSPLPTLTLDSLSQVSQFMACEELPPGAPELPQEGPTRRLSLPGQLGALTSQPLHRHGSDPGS

SMILES	activity increase over dofetilide control, less the hit threshold
Cc1ccc(NC(=O)c2ccc3c(c2)CCN3S(C)(=O)=O)c(C)c1	-17% (inactive)
COc1ccc(C(=O)O)cc1S(=O)(=O)Nc1cccc(C(F)(F)F)c1	-4% (inactive)
Cc1cc(C(=O)NCc2ccc(S(N)(=O)=O)cc2)ccc1[N+](=O)[O-]	-15% (inactive)
O=C(N/N=C/c1ccc2cccc(OCc3ccccc3)c2n1)c1ccc(Br)cc1	-9% (inactive)
Cc1ccc(N=C2NC(=O)/C(=C/c3cccs3)S2)cc1C	0% (inactive)
Cc1ccc(NN=Nc2nc3c([nH]2)c(=O)n(C)c(=O)n3C)cc1	-6% (inactive)
COc1ccccc1N=Nc1ccc(O)c2ncccc12	2% (active)
Cc1ccc(/C=C2/C(=N)N3N=C(CC(=O)N4CCCC4)SC3=NC2=O)cc1	-2% (inactive)
COc1ccc(S(=O)(=O)Nc2cccc(-n3cnnn3)c2)cc1	-20% (inactive)
Cc1cccc(NC(=O)COc2coc(CN3CCN(c4ccccc4)CC3)cc2=O)c1	-18% (inactive)
O=c1c(O)c(-c2cccs2)oc2ccc(Cl)cc12	92% (active)
Cc1ccc2nc(SCC(=O)N3CCCCCC3)nc(=O)n2c1	-20% (inactive)
Cc1ccc(C(C#N)c2ccc3c(C(F)(F)F)cc(C(F)(F)F)nc3n2)cc1 (centres undefined)	8% (active)
CCCCn1c(-c2csc(C(C)C)c2)n[nH]c1=S	8% (active)
O=C1N(CN2CCN(Cc3ccccc3)CC2)c2ccccc2C12OCCCO2	-4% (inactive)
Oc1c(N=NC(=S)Nc2ccccc2F)c2ccccc2n1Cc1ccccc1F	19% (active)
CN(Cc1ccccc1)C(=S)NC(=O)c1cccs1	10% (active)
Cc1ccc(O)c(Sc2cc(C)ccc2O)c1	-34% (inactive)
Cc1nc(SCC(=O)NCC2CCCO2)c2c3c(sc2n1)CCCC3 (centres undefined)	9% (active)
Cc1cccc(C(=O)NC(=S)N2CCc3ccccc3C2)c1	32% (active)
CC(C)N1CC(C(=O)Nc2ccc(Cl)c(Cl)c2)CC1=O (centres undefined)	-8% (inactive)
COc1ccc(NC(=O)CC23CC4CC(CC(C4)C2)C3)cn1	-17% (inactive)
CCC1(C(=O)O)NC(c2cc(OC)ccc2O)C2C(=O)N(Cc3ccccc3)C(=O)C21 (centres undefined)	-18% (inactive)
CSc1ccc(/C=N/NC(=O)c2cccs2)cc1	-17% (inactive)
CC1CCN(C(=S)NC(=O)c2cccs2)CC1	10% (active)
O=C(NCCCN1CCOCC1)c1ccc(CS(=O)(=O)Cc2ccccc2Cl)o1	-11% (inactive)

SMILES	activity increase over dofetilide control, less the hit threshold
Cc1cc(C(=O)NP(=O)(N2CCOCC2)N2CCOCC2)c(C)n1-c1ccc(Br)cc1	-13% (inactive)
CCCn1nnnc1SCC(=O)Nc1nnc(CC)s1	-6% (inactive)
CCn1c(=S)[nH]c2sc3c(c2c1=O)CCCC3	27% (active)
CC1Cc2ccccc2N1C(=S)NC(=O)c1ccc(Cl)cc1Cl (centres undefined)	55% (active)
CC(=O)c1c(NC(=O)c2ccccc2)[nH]c(-c2ccccc2)nc1=S	24% (active)
CC1=NN(C(=O)c2ccccc2Br)C(O)(c2ccc(Cl)cc2)C1 (centres undefined)	-15% (inactive)
CCOC(=O)CSc1nnc(NC(=O)c2ccc3c(c2)OCO3)s1	-22% (inactive)
COCCn1cnc2c1c(=O)n(CC#N)c(=O)n2Cc1ccccc1	-14% (inactive)
COC(=O)c1sccc1NC(=S)N1CC(C)CC(C)C1 (centres undefined)	-15% (inactive)
COc1ccccc1NC(=O)Cc1nnc(SCC(=O)Nc2nccs2)n1C	-10% (inactive)
O=C(c1cccc(C(F)(F)F)c1)C1CCCN(C(=O)CCn2cnnn2)C1 (centres undefined)	-3% (inactive)
CCOC(=O)c1c(NS(C)(=O)=O)sc2c1CCC(C)C2 (centres undefined)	21% (active)
O=C(O)CC1S/C(=N/N=C/c2ccc(-c3ccccc3[N+](=O)[O-])o2)NC1=O (centres undefined)	-22% (inactive)
CCCCNC1=CC(=O)C(=O)c2ccccc21	-9% (inactive)
O=c1c2[nH]c3ccccc3c2nc2n1CCCS2	3% (active)
Cc1cc(C)c(S(=O)(=O)Nc2cccc(-n3cnnn3)c2)c(C)c1	-14% (inactive)
N/C(=N\OS(=O)(=O)c1cccc([N+](=O)[O-])c1)c1ccncc1	1% (active)
O=C(NC1CCCCC1)c1ccc(COCC(F)(F)F)o1	-5% (inactive)
Cc1ccnc(SCCn2c(N3CC(C)OC(C)C3)nc3c2c(=O)n(C)c(=O)n3C)n1 (centres undefined)	-26% (inactive)
CCN(CC(=O)NCc1ccc(Cl)cc1)C(=O)CCOc1ccc(C)cc1	-14% (inactive)
Cc1nnc(NC(=O)CN2CCN(Cc3ccc(F)cc3Cl)CC2)s1	-17% (inactive)
CN(c1cccc(NS(=O)(=O)c2cccc([N+](=O)[O-])c2)c1)S(C)(=O)=O	-19% (inactive)
O=S(=O)(Nc1ccc(Cc2ccncc2)cc1)c1ccc(Cl)c(Cl)c1	-6% (inactive)
O=C(CN1C(=O)S/C(=C\c2cccs2)C1=O)Nc1ccc(O)c(C(=O)O)c1	-3% (inactive)
CS(=O)(=O)c1sc(C(=O)NC(=S)Nc2ccc(OC(F)(F)F)cc2)c2c1C=CCC2	11% (active)
COc1ccc(-n2ncc3c2CC(C)(C)CC3NC(=O)c2cn[nH]c2)cc1 (centres undefined)	-9% (inactive)

SMILES	activity increase over dofetilide control, less the hit threshold
CC(C)=CCCC1=CCC2C(=O)NNC(=O)C2C1 (centres undefined)	-11% (inactive)
O=C(NC(=S)N1CCN(c2ccc(Cl)cc2[N+](=O)[O-])CC1)c1cccs1	12% (active)
CCN(CC)CCOC(=O)C(c1ccccc1)c1ccccc1	-6% (inactive)
COc1ccc(/C=C2\SC(c3ccc(C)cc3)=NC2=O)cc1OC	112% (active)
Cc1[nH]cnc1CSCCN	-2% (inactive)
CCC1CCc2c(sc(NC(=O)C3CC=CCC3C(=O)O)c2C#N)C1 (centres undefined)	2% (active)
CC(Oc1ccc(Cl)cc1Cl)C(=O)Nc1cccnc1 (centres undefined)	-23% (inactive)
Cc1ccc(-c2nc(CSCC(=O)N3CCOCC3)c(C)o2)cc1	-9% (inactive)
COc1ccc(CN(C)C(=O)c2cccc(NS(=O)(=O)c3ccccc3)c2)cc1F	-26% (inactive)
Cc1ccc(S(=O)(=O)N2CCOCC2)cc1NC(=O)COC(=O)c1cccnc1Cl	-15% (inactive)
CCOc1cc(C(=O)NC)cc(OCC)c1OCC	-13% (inactive)
Nc1cc(N)nc(SCc2cc(=O)oc3cc4c(cc23)CCC4)n1	-35% (inactive)
O=C1NC2(CCCCCC2)C(=O)N1Cc1ccccc1	-2% (inactive)
C=Cc1ccc(Cn2c(=O)n(CCCOC)c(=O)c3sccc32)cc1	-14% (inactive)
COc1ccccc1C(=O)COC(=O)c1ccc(-n2cnnn2)cc1	-21% (inactive)
Oc1ccc(Br)cc1-c1n[nH]c(=S)n1Cc1ccccc1	-17% (inactive)
COc1ccc(-c2cn3nc(SCC(=O)NC4CCCCC4)ccc3n2)cc1	-2% (inactive)
COc1ccc2nc(N3CCCCC3)c(/C=C3\SC(=S)NC3=O)cc2c1	3% (active)
CCOC(=O)C1=NN(C(=O)c2ccc(OC)cc2)C(O)(c2ccc(Cl)cc2)C1 (centres undefined)	81% (active)
COc1ccc(S(=O)(=O)Nc2ccc(Cl)cn2)c(C)c1C	-9% (inactive)
Cc1nc2cc3sc(C)nc3cc2s1	-8% (inactive)
O=C(C1CC1)N1N=C(c2ccccc2)CC1(O)C(F)(F)C(F)(F)F (centres undefined)	-11% (inactive)
CC(=O)N1CCCc2cc(S(=O)(=O)NCc3ccc(C)cc3)ccc21	-1% (inactive)
S=c1nc(-c2ccccc2)[nH]c2ccc(Br)cc12	95% (active)
CCCC(=O)NC(=S)Nc1nc(-c2ccc(OC)cc2)cs1	-11% (inactive)
Clc1ccc(N=NN2CCOCC2)cc1	-8% (inactive)

SMILES	activity increase over dofetilide control, less the hit threshold
CCCCOC(=O)c1ccc(NC(=S)NC(=O)c2c(Br)c(C)nn2C)cc1	38% (active)
COc1ccc(N2C(=O)/C(=C/c3cccs3)NC2=S)cc1	-21% (inactive)
COc1cccc(C(=O)NNC(=O)C(=O)Nc2ccc(OC)cc2OC)c1	19% (active)
O=C(c1ccco1)N(c1ccccn1)c1ccccn1	-13% (inactive)
Cc1cc(C)cc(-n2nnc(C(=O)NCc3ccc4c(c3)OCO4)c2N)c1	-19% (inactive)
Cc1ccccc1Cn1c(O)c(N=NC(=S)Nc2ccccc2F)c2ccccc21	6% (active)
COc1ccc(CNC(=O)C2CCCN2)cc1OC (centres undefined)	-14% (inactive)
O=C(NC(=S)Nc1ncc(Br)cc1Br)c1ccccc1	11% (active)
COc1cc(Br)cc(/C=N/NC(=O)Cc2ccccc2)c1O	-9% (inactive)
CCCCC1(O)CC(C(F)(F)F)=NN1C(=O)COc1ccccc1 (centres undefined)	4% (active)
O=C(NC(=S)N1CCN(c2ccc(C(F)(F)F)cc2[N+](=O)[O-])CC1)c1cccs1	12% (active)
O=c1oc2ccccc2c(Cl)c1CN1CCCCC1	2% (active)
CCCCC(=O)Nc1cccc(C(=O)Nc2ccccc2C(=O)O)c1	-3% (inactive)
Oc1c(Br)cc(Br)cc1C=Nc1cccc2ncccc12	-7% (inactive)
S=c1nc[nH]c2c1sc1nc(-c3ccccc3)c3c(c12)CCCC3	80% (active)
Cc1ccc(CNC(=O)CN2C(C)CCCC2C)cc1 (centres undefined)	-7% (inactive)
Cc1ccc(C(=O)NC(=S)N(C)Cc2ccccc2)cc1	-3% (inactive)
COc1cccc(C=NCC(C)N=Cc2cccc(OC)c2O)c1O (centres undefined)	7% (active)
CCOC(=O)Cc1csc(NC(=S)NC(=O)c2ccc(Cl)cc2)n1	11% (active)
S=C(Nc1ccc(Cl)cc1)c1nc2ccccc2s1	46% (active)
O=C(O)c1ccc(S(=O)(=O)/N=C2\C=C(Nc3ccccc3F)C(=O)c3ccccc32)cc1	4% (active)
Cc1ccc(NC(=O)c2cc(-c3ccc4c(c3)OCO4)on2)cc1	-6% (inactive)
Cc1ccc(OC(=O)c2sc3ncn(C)c(=O)c3c2C)cc1	-18% (inactive)
CC(Sc1n[nH]c(=O)[nH]c1=O)C(=O)OCc1ccccc1 (centres undefined)	-11% (inactive)
OC(CNCCc1ccc(C(F)(F)F)cc1)COc1cccc2ccccc12 (centres undefined)	-22% (inactive)
CCOC(=O)c1cnc(-n2nc(C)cc2C)nc1Nc1cccc(C(=O)O)c1	-2% (inactive)
